A structure can be active in one record and inactive in another. The source made the active and inactive calls. How the source made its calls, unless noted: active means hit-call score of the fitted dose curve at least 0.9, where 1 is the maximum; inactive means score below 0.9.
What was measured:
[1] = target: Peroxisome proliferator-activated receptor gamma (Homo sapiens) (UniProt P37231); assay: OT_PPARg_PPARgSRC1_1440: Odyssey Thera (OT) 24-hour Protein-Complementation Assay for Peroxisome Proliferator-activated Receptor Gamma/ SRC-1 Co-activator (AID 2283388; active means hit-call score of the fitted dose curve at least 0.9, where 1 is the maximum;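 further: nuclear to cytoplasmic ratio of reconstituted Venus YFP fluorescence in fixed imaged cells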)
Summary of the method: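 Readout is the 488 nm N/C fluorescence ratio from fixed, Draq5-stained HEK293T cells after 24 h compound exposure. Cells carried transiently transfected PPARg and SRC-1 fused to Venus fragments, transfected 48 h before treatment.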

[2] = read-out: Tumor necrosis factor receptor superfamily member 6 (Homo sapiens) (UniProt P25445); assay: LTEA_HepaRG_FAS: Life Technologies and Expression Analysis (LTEA) Assay for Fas cell surface death receptor (FAS) using HepaRG (AID 2283447); settings: mRNA level, 48 h; actives raise or lower the signal
Summary of the method: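 Differentiated HepaRG cells in serum-free induction medium were exposed 48 h to 8 half-log concentrations up to 100 uM in 0.5% DMSO, in duplicate. FAS mRNA was measured by qRT-PCR normalised to ACTB, GAPDH and POLR2A; bidirectional fit versus DMSO.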

[3] = read-out: Fatty acid synthase (Homo sapiens) (UniProt P49327); assay: LTEA_HepaRG_FASN: Life Technologies and Expression Analysis (LTEA) Assay for Fatty Acid Synthase (FASN) using HepaRG (AID 2283448); settings: mRNA level, 48 h; actives raise or lower the signal;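 on AC50: differentiated human HepaRG liver cells in serum-free induction medium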
Summary of the method: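 FASN expression changes, up or down relative to 0.5% DMSO, were measured by qRT-PCR in human HepaRG cells after 48 h treatment with chemicals at eight concentrations (half-log steps from 100 uM).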

[4] = read-out: Cyclin D2 (CCND2), CCND2 (gene 894); assay: LTEA_HepaRG_CCND2: Life Technologies and Expression Analysis (LTEA) Assay for Cyclin D2 (CCND2) using HepaRG (AID 2283449); settings: mRNA level, 48 h; actives raise or lower the signal;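 further: CCND2 transcript measured by TaqMan qRT-PCR and normalised to three housekeeping genes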
Summary of the method: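 Chemicals in 0.5% DMSO, eight half-log concentrations from 100 uM top, were applied in duplicate for 48 h to human HepaRG cells in serum-free induction medium. CCND2 mRNA by TaqMan qRT-PCR, normalised to ACTB/GAPDH/POLR2A; bidirectional fit versus DMSO.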

[5] = read-out: Cyclin Dependent Kinase Inhibitor 1A (CDKN1A), CDKN1A (gene 1026); assay: LTEA_HepaRG_CDKN1A: Life Technologies and Expression Analysis (LTEA) Assay for Cyclin Dependent Kinase Inhibitor 1A (CDKN1A) using HepaRG (AID 2283450); settings: mRNA level, 48 h; actives raise or lower the signal
Summary of the method: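 Expression quantified by Fluidigm qRT-PCR with ACTB, GAPDH and POLR2A normalization, fitted bidirectionally against 0.5% DMSO. Cells: HepaRG, plated 48 h then treated 48 h in serum-free induction medium, top concentration 100 uM with half-log dilutions.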

[6] = read-out: Cyclin D1 (CCND1), CCND1 (gene 595); assay: LTEA_HepaRG_CCND1: Life Technologies and Expression Analysis (LTEA) Assay for Cyclin D1 (CCND1) using HepaRG (AID 2283451); settings: mRNA level, 48 h; actives raise or lower the signal;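 on AC50: differentiated human HepaRG liver cells in serum-free induction medium; TaqMan qRT-PCR transcript level normalised to ACTB GAPDH and POLR2A housekeeping genes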
Summary of the method: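 Expression of CCND1 was quantified by qRT-PCR on Fluidigm arrays using ACTB, GAPDH and POLR2A as reference genes. HepaRG cultures, plated 48 h beforehand, were dosed for 48 h at up to 100 uM (half-log, 8 points) in 0.5% DMSO.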

[7] = read-out: catalase (CAT), CAT (gene 847); assay: LTEA_HepaRG_CAT: Life Technologies and Expression Analysis (LTEA) Assay for catalase (CAT) using HepaRG (AID 2283452); settings: mRNA level, 48 h; actives raise or lower the signal;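 on AC50: TaqMan qRT-PCR signal normalized to ACTB GAPDH and POLR2A housekeeping genes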
Summary of the method: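 HepaRG cells in serum-free induction medium, 0.5% DMSO vehicle, exposed 48 h in duplicate over 8 half-log concentrations from 100 uM. CAT mRNA measured by qRT-PCR, normalized to ACTB, GAPDH, POLR2A; bidirectional fit versus DMSO.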

[8] = read-out: flavin-containing dimethylaniline monooxygenases 3 (FMO3), FMO3 (gene 2328); assay: LTEA_HepaRG_FMO3: Life Technologies and Expression Analysis (LTEA) Assay for flavin-containing dimethylaniline monooxygenases 3 (FMO3) using HepaRG (AID 2283453); settings: mRNA level, 48 h; actives raise or lower the signal;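 on AC50: differentiated human HepaRG liver cells in serum-free induction medium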
Summary of the method: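 Differentiated HepaRG cells in serum-free induction medium, exposed 48 h in duplicate to 8 half-log concentrations up to 100 uM in 0.5% DMSO. FMO3 mRNA by qRT-PCR, normalized to ACTB, GAPDH, POLR2A; bidirectional fit vs DMSO.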

[9] = read-out: Cytochrome P450 (CYP1A1), CYP1A1 (gene 1543); assay: LTEA_HepaRG_CYP1A1: Life Technologies and Expression Analysis (LTEA) Assay for Cytochrome P450 (CYP1A1) using HepaRG (AID 2283454); settings: mRNA level, 48 h; actives raise or lower the signal
Summary of the method: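 CYP1A1 transcript levels measured by Fluidigm qRT-PCR against three housekeeping genes, 48 h after chemical dosing of human HepaRG cells (highest concentration 100 uM, half-log steps, 0.5% DMSO vehicle). Gain or loss of signal fitted relative to DMSO.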

[10] = CEETOX_H295R_11DCORT: CeeTox H295R High-throughput Steroidogenesis Assay for 11-Deoxycortisol (11DCORT) (AID 2283432); settings: actives raise or lower the signal
Summary of the method: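 Adrenal carcinoma line H295R, run per OECD 456 with minor changes, was forskolin-stimulated (10 uM, 48 h) before a 48 h chemical exposure at 0.1% DMSO. Secreted 11-deoxycortisol was quantified by HPLC-MS/MS.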

[11] = CEETOX_H295R_OHPREG: CeeTox H295R High-throughput Steroidogenesis Assay for OH-Pregnenolone (OHPREG) (AID 2283434); settings: actives raise or lower the signal
Summary of the method: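 H295R cells pre-stimulated 48 h with 10 uM forskolin, then exposed 48 h to chemical in 0.1% DMSO. 17alpha-hydroxypregnenolone in medium quantified by MTBE extraction and HPLC-MS/MS; bidirectional fit versus DMSO, viability checked by MTT.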

[12] = CEETOX_H295R_OHPROG: CeeTox H295R High-throughput Steroidogenesis Assay for OH-Progesterone (OHPROG) (AID 2283435); settings: actives raise or lower the signal
Summary of the method: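 H295R, 10 uM forskolin prestim 48 h; cmpd in 0.1% DMSO 48 h; medium MTBE-extracted, HPLC-MS/MS for OH-progesterone; 7-pt std curve; bidirectional fit vs DMSO; MTT viability, chemicals diluted until viability >/=70%.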

[13] = CEETOX_H295R_CORTIC: CeeTox H295R High-throughput Steroidogenesis Assay for Corticosterone (CORTIC) (AID 2283437); settings: actives raise or lower the signal;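 further: human H295R adrenal cells prestimulated with forskolin before chemical exposure; corticosterone secreted into medium quantified by mass spectrometry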
Summary of the method: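 H295R adrenal cells prestimulated 48 hours with 10 uM forskolin, then exposed 48 hours to chemical in 0.1% DMSO. Corticosterone in medium measured by HPLC-MS/MS after MTBE extraction; MTT viability in the same wells; bidirectional fit versus DMSO.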

[14] = CEETOX_H295R_CORTISOL: CeeTox H295R High-throughput Steroidogenesis Assay for Cortisol (AID 2283438); settings: actives raise or lower the signal;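 further: cortisol secreted into medium quantified by LC-MS/MS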
Summary of the method: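 Forskolin 10 uM 48 h prestim → test cmpd in DMSO (0.1% final) 48 h → medium MTBE-extracted → LC-MS/MS cortisol vs 7-pt std curve. Gain/loss of signal fitted vs DMSO. MTT viability in same wells.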

[15] = CEETOX_H295R_DOC: CeeTox H295R High-throughput Steroidogenesis Assay for DOC (AID 2283439); settings: actives raise or lower the signal
Summary of the method: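 Readout: 11-deoxycorticosterone in culture medium by reverse-phase C18 HPLC with ESI+ tandem MS after MTBE extraction. Cells: H295R, forskolin-primed (10 uM, 48 h), chemical-treated 48 h; DMSO 0.1% final. Activity fitted bidirectionally versus DMSO.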

[16] = CEETOX_H295R_ESTRADIOL: CeeTox H295R High-throughput Steroidogenesis Assay for Estradiol (AID 2283440); settings: actives raise or lower the signal;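 further: estradiol secreted into medium quantified by LC-MS/MS after dansyl derivatisation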
Summary of the method: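 Estradiol in spent medium measured by LC-MS/MS after dansyl chloride derivatisation. Forskolin-primed (10 uM, 48 h) human adrenal H295R cells received test chemical 48 h at 0.1% DMSO; concentrations lowered until MTT viability >/=70%.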

[17] = CEETOX_H295R_ESTRONE: CeeTox H295R High-throughput Steroidogenesis Assay for Estrone (AID 2283441); settings: actives raise or lower the signal;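 further: human adrenal H295R cells prestimulated with forskolin for two days; estrone secreted into medium measured by LC-MS/MS after dansyl derivatization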
Summary of the method: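 H295R cells prestimulated 48 h with 10 uM forskolin, then exposed 48 h to chemicals in 0.1% DMSO final; estrone in medium extracted with MTBE, dansyl-derivatized, quantified by HPLC-MS/MS; bidirectional fitting versus DMSO, viability by MTT.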

[18] = CEETOX_H295R_PROG: CeeTox H295R High-throughput Steroidogenesis Assay for Progesterone (PROG) (AID 2283442); settings: actives raise or lower the signal;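 further: human H295R adrenal cells primed with 10 µM forskolin before dosing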
Summary of the method: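 Progesterone secreted by human H295R cells was measured by LC-MS/MS following 48 h chemical exposure at 0.1% DMSO, preceded by 48 h forskolin (10 uM) stimulation. Same-well MTT viability; cytotoxic concentrations diluted 10- or 100-fold and retested.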

Measured: AC50

Chain of Peroxisome proliferator-activated receptor gamma (Homo sapiens) (P37231 whole entry, looked up, the tested form may be a part): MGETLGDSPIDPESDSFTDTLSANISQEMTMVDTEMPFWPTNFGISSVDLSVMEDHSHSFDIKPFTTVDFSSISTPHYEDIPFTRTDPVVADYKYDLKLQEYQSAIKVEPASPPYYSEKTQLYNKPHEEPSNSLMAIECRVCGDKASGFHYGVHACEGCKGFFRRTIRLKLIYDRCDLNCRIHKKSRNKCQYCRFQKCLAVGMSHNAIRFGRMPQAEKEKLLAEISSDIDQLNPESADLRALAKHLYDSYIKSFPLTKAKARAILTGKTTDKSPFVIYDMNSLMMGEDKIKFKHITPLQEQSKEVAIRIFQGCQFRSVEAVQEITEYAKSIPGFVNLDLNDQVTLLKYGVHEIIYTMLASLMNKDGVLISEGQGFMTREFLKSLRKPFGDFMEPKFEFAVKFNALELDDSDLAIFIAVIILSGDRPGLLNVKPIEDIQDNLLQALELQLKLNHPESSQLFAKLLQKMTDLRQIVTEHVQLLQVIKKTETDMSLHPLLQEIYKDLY
Chain of Fatty acid synthase (Homo sapiens) (P49327 whole entry, looked up): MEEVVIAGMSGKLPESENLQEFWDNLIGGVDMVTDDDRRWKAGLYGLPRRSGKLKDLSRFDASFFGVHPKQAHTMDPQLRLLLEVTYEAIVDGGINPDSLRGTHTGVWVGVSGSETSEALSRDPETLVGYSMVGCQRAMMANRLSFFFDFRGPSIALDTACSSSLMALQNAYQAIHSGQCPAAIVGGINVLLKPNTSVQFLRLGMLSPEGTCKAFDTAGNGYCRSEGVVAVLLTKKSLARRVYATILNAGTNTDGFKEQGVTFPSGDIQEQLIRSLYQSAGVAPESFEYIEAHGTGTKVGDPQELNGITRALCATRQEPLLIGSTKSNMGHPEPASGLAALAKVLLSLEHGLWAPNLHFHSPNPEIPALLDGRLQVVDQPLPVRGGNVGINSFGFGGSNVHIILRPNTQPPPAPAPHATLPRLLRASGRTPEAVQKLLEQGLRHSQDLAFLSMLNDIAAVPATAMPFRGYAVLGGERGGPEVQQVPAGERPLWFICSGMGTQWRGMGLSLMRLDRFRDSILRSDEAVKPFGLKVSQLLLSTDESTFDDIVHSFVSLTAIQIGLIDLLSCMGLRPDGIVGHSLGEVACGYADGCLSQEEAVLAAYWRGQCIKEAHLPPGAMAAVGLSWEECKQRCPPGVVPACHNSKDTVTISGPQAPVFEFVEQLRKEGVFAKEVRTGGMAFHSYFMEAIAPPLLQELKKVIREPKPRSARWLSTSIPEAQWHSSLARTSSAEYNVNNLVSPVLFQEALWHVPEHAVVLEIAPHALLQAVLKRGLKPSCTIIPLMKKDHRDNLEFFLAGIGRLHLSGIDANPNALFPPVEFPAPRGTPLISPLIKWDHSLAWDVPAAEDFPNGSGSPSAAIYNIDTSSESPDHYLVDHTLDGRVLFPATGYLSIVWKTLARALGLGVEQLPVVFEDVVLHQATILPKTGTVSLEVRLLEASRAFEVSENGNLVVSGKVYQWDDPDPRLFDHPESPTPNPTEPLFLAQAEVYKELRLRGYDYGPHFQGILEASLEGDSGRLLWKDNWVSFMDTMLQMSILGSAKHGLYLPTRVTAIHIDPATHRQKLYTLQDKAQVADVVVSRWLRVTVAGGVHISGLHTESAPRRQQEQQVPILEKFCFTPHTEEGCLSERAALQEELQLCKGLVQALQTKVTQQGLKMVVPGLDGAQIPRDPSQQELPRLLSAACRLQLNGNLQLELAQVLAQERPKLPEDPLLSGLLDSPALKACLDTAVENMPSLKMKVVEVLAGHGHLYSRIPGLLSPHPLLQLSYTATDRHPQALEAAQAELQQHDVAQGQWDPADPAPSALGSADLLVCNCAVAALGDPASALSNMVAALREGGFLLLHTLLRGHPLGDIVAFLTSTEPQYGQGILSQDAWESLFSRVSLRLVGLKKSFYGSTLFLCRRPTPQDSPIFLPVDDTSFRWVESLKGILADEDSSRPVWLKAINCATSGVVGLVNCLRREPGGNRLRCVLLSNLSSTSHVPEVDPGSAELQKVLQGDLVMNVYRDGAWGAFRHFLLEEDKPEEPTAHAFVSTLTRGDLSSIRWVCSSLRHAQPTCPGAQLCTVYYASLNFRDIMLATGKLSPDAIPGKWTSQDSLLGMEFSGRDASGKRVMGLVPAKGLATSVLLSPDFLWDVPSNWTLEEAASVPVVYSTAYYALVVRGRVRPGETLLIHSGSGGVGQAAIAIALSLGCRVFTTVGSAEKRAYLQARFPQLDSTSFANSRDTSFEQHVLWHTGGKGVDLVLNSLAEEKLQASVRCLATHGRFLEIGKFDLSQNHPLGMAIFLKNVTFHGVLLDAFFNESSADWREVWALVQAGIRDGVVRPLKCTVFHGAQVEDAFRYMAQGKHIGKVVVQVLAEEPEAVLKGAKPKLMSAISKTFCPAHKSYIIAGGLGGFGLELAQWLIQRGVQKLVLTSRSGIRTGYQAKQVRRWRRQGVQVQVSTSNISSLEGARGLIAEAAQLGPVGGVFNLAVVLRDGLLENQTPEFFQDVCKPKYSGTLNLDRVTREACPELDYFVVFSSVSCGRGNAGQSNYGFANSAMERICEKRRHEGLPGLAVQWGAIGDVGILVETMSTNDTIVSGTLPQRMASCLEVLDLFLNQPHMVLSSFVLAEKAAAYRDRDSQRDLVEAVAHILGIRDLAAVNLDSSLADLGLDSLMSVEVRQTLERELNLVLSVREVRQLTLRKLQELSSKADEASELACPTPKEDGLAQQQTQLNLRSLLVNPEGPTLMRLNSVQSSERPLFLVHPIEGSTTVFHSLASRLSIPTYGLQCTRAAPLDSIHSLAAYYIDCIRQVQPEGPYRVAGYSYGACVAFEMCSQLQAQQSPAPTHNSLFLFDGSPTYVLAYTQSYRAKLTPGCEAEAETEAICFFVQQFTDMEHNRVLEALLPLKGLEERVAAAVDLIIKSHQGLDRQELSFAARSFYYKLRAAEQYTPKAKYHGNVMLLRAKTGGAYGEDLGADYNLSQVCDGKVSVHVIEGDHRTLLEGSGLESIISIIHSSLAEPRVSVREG

O=C(O)c1nc(Cl)ccc1Cl
inactive: [1] | [2] | [3] | [4] | [5] | [6] | [7] | [8] | [9]
active: [9] 50 µM

COc1cnc(OC)n2nc(NS(=O)(=O)c3c(OCC(F)F)cccc3C(F)(F)F)nc12
active: [9] 32.8 µM
inactive: [1] | [2] | [3] | [4] | [5] | [6] | [7] | [8]

COP(N)(=O)SC (stereo not drawn)
inactive: [1] | [2] | [3] | [4] | [5] | [6] | [7] | [8] | [9]

Fc1ccc(Oc2ccnc3cc(Cl)cc(Cl)c23)cc1
active: [8] 85.8 µM | [9] 24 µM
inactive: [1] | [2] | [3] | [4] | [5] | [6] | [7]

N#Cc1cc(Br)c(O)c(Br)c1
inactive: [1] | [2] | [4]
active: [3] 8.13 µM | [5] 10.1 µM | [6] 10.4 µM | [7] 9.54 µM | [8] 12.7 µM | [9] 73.6 µM

CCOP(=S)(OCC)SCn1c(=O)oc2cc(Cl)ccc21
active: [11] 5 µM | [13] 1.14 µM | [15] 1.36 µM | [16] 1.23 µM | [17] 1.62 µM | [18] 3.23 µM | [9] 53.7 µM
not listed: [1]
inactive: all other assays above

— PubChem BioAssay (EPA / NIEHS)
